Laboratory results published in PMC12136788.
The full ranking holds about 5,800 sequences; the median of “enrichment r” is about 0.68, and the highest 2% start at about 11. These entries were drawn from the full list.

B1: chr10:22535117:22535218:-|3pUTR|ENSG00000150867|unk|FALSE|unique (ssRNA)
RNA: GGGAGUUCUACAGUCCGACGAUCAAGGUACACAUACAUUAUUUGAGUAACUGUUUCCUUGGGGGCCAAUCUGUGUAUGCUUUUAGAAGUUUACAGAAUGCUUUUAUUUUUGUCUAUAACAAACAGUCUGUCAUUUAUUUCUGUCAACAGAGGAUUGAGCAUCA
B2: chr9:76611375:76614569:-|three_prime_utr|ENSG00000106772|control|control|control (ssRNA)
RNA: GGGAGUUCUACAGUCCGACGAUCAUGUUACCUUUUUCCACUUUGCACUACCUGGUGCCAUUCUAAAUUUCUAAGGGGAAAAAUAGAAAGUUUGUUUACUCUUAAGAUAUUUUAUGAAAUUGUGUGUACUUUCCUAUUUUGCCACAACAGAGGAUUGAGCAUCA
B3: chr12:131960804:131960905:+|CDS|ENSG00000183495|unk|total|mutant (ssRNA)
RNA: GGGAGUUCUACAGUCCGACGAUCCCCUCAGCAAGCCCGUCGGCACCCCAGUCUCCCAGUUAUCAAAUACAGCAGCUGAUGAACCGGAGCCCUGCAACCGGGCAGAACGUGAACAUCACCCUGCAGAGCGUGGGCCCUGUCGUCCAACAGAGGAUUGAGCAUCA
B4: chr1:154944474:154944574:-|3pUTR|ENSG00000163346|msi1_unk|FALSE|overlapping (ssRNA)
RNA: GGGAGUUCUACAGUCCGACGAUCUCGAGGCCCAGCACGAGGACUUACCCUGGGGUUUUGUUAGGUUUGGAAGCAGCUGUCCCUAGGGGGUGAAGUCCCCCCCCUUUUUUUUUUUACCCCUGCUUCUCCCACGGCUUCACCUCCCAACAGAGGAUUGAGCAUCA
B5: chr7:32869766:32869881:-|CDS|ENSG00000170852|unk|FALSE|bound_elsewhere (ssRNA)
RNA: GGGAGUUCUACAGUCCGACGAUCAUGUACUGUUAUUUUCCAAGGUCUGACUCAUGGGUAGAAAUGGCCAUGAGACAGACUAGUAGGUCCUUUGCUUCAGCUGCAGCUUUUGGUGAUAAAAUUUUCUAUAUUGGAGGGUUGCAUCAACAGAGGAUUGAGCAUCA
B6: chr2:42682433:42682535:+|CDS|ENSG00000057935|unk|FALSE|unique (ssRNA)
RNA: GGGAGUUCUACAGUCCGACGAUCUCACGCUAUGGAUACAUUGUAUAGACACAGCUAUGAUUUGAGCAGUGCCAUUAGUGUCUUAGUACCACUCGGAGGACCUGUUUUAUGCAGAGAUGAAAUGGAGGAAUGGUCAGCCUCUGACAACAGAGGAUUGAGCAUCA
B7: chr1:64832709:64832810:+|3pUTR|ENSG00000162437|msi1|total|mutant (ssRNA)
RNA: GGGAGUUCUACAGUCCGACGAUCACAGCCCGAAAGUUUAAGGUAAUUUCUAAGUAUACUACCUAUAAGUAACUGAUAAGAAUCCGGCAUCAUUCAGUGAUACCGCAGAUGACUAAUGGGUUUUUCAGGCCCUGCACUUCUCUUCAACAGAGGAUUGAGCAUCA
B8: chr7:16784014:16784129:+|3pUTR|ENSG00000106537|msi1_unk|total|mutant (ssRNA)
RNA: GGGAGUUCUACAGUCCGACGAUCGAUAAUUUACUUGCCGUCUUUUAUGAUUACACCAAUGUAUUCCCGAAACCGUUAUGUCUCCGGAAAUUGUGGUUUAAUUUUUGACUUUUACAGGUAAGUGCAAAGGAGAAGUGGUUUCAUCAACAGAGGAUUGAGCAUCA
B9: chr8:79641408:79641533:+|CDS|ENSG00000104435|unk|total|mutant (ssRNA)
RNA: GGGAGUUCUACAGUCCGACGAUCCCAGGCUUUUGAGCUGAUCUUGAAGCCACCAUCUCCUAUCUCAGAAGCCCCACGAACUUCCGCUUCUCCAAAGAAGAAAGACCUGUCCCUGGAGGAGAUCCAGAAGAAACUGGAGGCUGCCAACAGAGGAUUGAGCAUCA
B10: ENSG00000107863:be:win_6101|3pUTR|ENSG00000107863|bound_else_gene|NA|bound_elsewhere_windowed (ssRNA)
RNA: GGGAGUUCUACAGUCCGACGAUCGCAAGGUAUUUGUUGCAACUUACUACAUAGCAUAUACCCAAAAUCACUGAAGAAAAUCGCUGGCAUCAGUGUGCAGCAAAUUUGUUCUUUUGGUUUCAUCACUAACAAAAGUGCCUCAUCCAACAGAGGAUUGAGCAUCA
B11: chr14:102081487:102081564:-|3pUTR|ENSG00000080824|msi1_unk|FALSE|overlapping (ssRNA)
RNA: GGGAGUUCUACAGUCCGACGAUCGAAGAUAAGAUUUCUGUCUACUAAGUGAUGCUGUGAUACCUUAGGCACUAAAGCAGAGCUAGUAAUGCUUUUUGAGUUUCAUGUUGGUUUAUUUUCACAGAUUGGGGUAACGUGCACUGUCAACAGAGGAUUGAGCAUCA
B12: chr14:54957033:54957204:-|CDS|ENSG00000198554|control|control|control (ssRNA)
RNA: GGGAGUUCUACAGUCCGACGAUCGCACGUUCAACUAAUAUUUUAGACAAUAUGGGCAAAUCAUCCAAGAAAUCCACUGCACUUAGUCGAACUACAAAUAAUGAAAAGUCUCCCAUUAUAAAGCCUCUGAUUCCAAAGCCGAAGCAACAGAGGAUUGAGCAUCA
B13: chrX:55006554:55006655:+|CDS|ENSG00000169188|unk|FALSE|unique (ssRNA)
RNA: GGGAGUUCUACAGUCCGACGAUCAGGGCGCAAGUGGAUGGACAGCUUGCUCAGUAACUUGGGGUGCCAGUCUGCCUCUCAUGUAGGGCCCUUCAUCGAUAGCUACCGCUGCUUCCAACCAAAGCAGGAGGGGGCCUUCACCUGCAACAGAGGAUUGAGCAUCA
B14: chrX:112630647:112631419:-|three_prime_utr|ENSG00000182508|control|control|control (ssRNA)
RNA: GGGAGUUCUACAGUCCGACGAUCAGAAGAUUGGAGAGGGUGGGAAAGGGGAGGAGGGAGCCCUGAAAAGAGGUACUAAGGAUUAGGCCAUUUGUCAUCUGACUGUCAUUAGCAUAGCCUAGUGUUUGCAUGCUUUUUAAACUACAACAGAGGAUUGAGCAUCA
B15: chr1:173887777:173887878:+|3pUTR|ENSG00000185278|unk|FALSE|unique (ssRNA)
RNA: GGGAGUUCUACAGUCCGACGAUCAAAGAGAUUUGGCAGAGGGACAGGUUGUACCUGCACUGGUGAACCAUCUGUGAGAAUGUUAGUCAUGUGCUCCUUUCCUGAGAUUGCUUUGUGGUAUGUGAAAAGGUGGGUAGAAAAGAACAACAGAGGAUUGAGCAUCA
B16: chr1:93180074:93180188:-|CDS|ENSG00000117500|unk|FALSE|bound_elsewhere (ssRNA)
RNA: GGGAGUUCUACAGUCCGACGAUCCUGGCCGCUCUGCCUCCGGUGCUGCUGCCUGGGGCGGCCGGCUUCACACCUUCCCUCGAUAGCGACUUCACCUUUACCCUUCCCGCCGGCCAGAAGGAGUGCUUCUACCAGCCCAUGCCCCAACAGAGGAUUGAGCAUCA
B17: chr12:76028832:76028933:-|3pUTR|ENSG00000139289|msi1|total|mutant (ssRNA)
RNA: GGGAGUUCUACAGUCCGACGAUCAAAGGAAAAGACUGGAUAAACACAGGAUUUUCAGUAAGAAAACAACCCCAGUCUUGUCUCCGAAGCCACUUGUUGAGGAGUCUGUUGGGGGAAAAAAGAGGAUAUGCUUUUAAAGGCCGACAACAGAGGAUUGAGCAUCA
B18: chr3:27418507:27418620:-|CDS|ENSG00000033867|unk|FALSE|bound_elsewhere (ssRNA)
RNA: GGGAGUUCUACAGUCCGACGAUCUGAUGUAGCUUAUAAAGCAAAAGACAGAAAUGACCUCUUAUCUGGAAUUGAUGAAUUUUUAGAUCAAGUAACUGUCCUACCUCCAGGAGAGUGGGAUCCUUCUAUACGCAUAGAACCACCCAACAGAGGAUUGAGCAUCA
B19: chr11:35619468:35619569:+|CDS|ENSG00000179431|unk|FALSE|unique (ssRNA)
RNA: GGGAGUUCUACAGUCCGACGAUCCCCCCUCCGGGAUGCCGGGGGUGAGCUGGCCAACCUCAGCCAGGCGGAGCUGGUGGACCUAGUACAAUGGACCGACUUAAUCCUUUUCGACUACCUGACGGCCAACUUCGACCGGCUCGUCAACAGAGGAUUGAGCAUCA
B20: chr5:91369659:91369760:-|3pUTR|ENSG00000113369|msi1|total|mutant (ssRNA)
RNA: GGGAGUUCUACAGUCCGACGAUCUCAGCAUUUUCCAAGGUACCAAGUGUACUUAUUUUGUUGUUGUUGUUGUUGUUGUAUUUCCGAAGGAAUUCAGCUCUGAUGUUUUUAAAGAAAACCAGCAUCUCUGAUGUUGCAACAUACCAACAGAGGAUUGAGCAUCA
B21: chr9:35056615:35056731:-|3pUTR|ENSG00000165280|msi1|FALSE|unique (ssRNA)
RNA: GGGAGUUCUACAGUCCGACGAUCCCCUAUCCAACCUGGGUAGGUGGGUAGGGGCCACAGUUGCUGGAUGUUUAUAUAGAGAGUAGGUUGAUUUAUUUUACAUGCUUUUGAGUUAAUGUUGGAAAACUAAUCACAAGCAGUUUCCAACAGAGGAUUGAGCAUCA
B22: chr6:149379354:149379455:+|CDS|ENSG00000055208|msi1|FALSE|bound_elsewhere (ssRNA)
RNA: GGGAGUUCUACAGUCCGACGAUCAGGGGUGGUGUCCCCUACCUUUGAACUUACAAAUCUUCUUAAUCAUCCUGAUCAUUAUGUAGAAACCGAGAAUAUUCAGCACCUCACGGACCCUACAUUAGCACAUGUGGAUAGAAUAAGCAACAGAGGAUUGAGCAUCA

Each binder was assayed against T1, UNK ZnF1-6 (called full-length) (human, UniProt Q9C0B0 30-357) (assay: nsRBNS (natural sequence RNA bind-n-seq); RBNS binding buffer (assumed for nsRBNS): 25 mM Tris pH 7.5, 150 mM KCl, 3 mM MgCl2, 0.01% Triton X-100, 500 ug/ml BSA, 20 U/ml SUPERase-In, 4 C; UNK is unkempt and MSI1 is Musashi-1; names of the RNAs are library labels; protein concentration not given here; high values mean tight binding).
T1 sequence: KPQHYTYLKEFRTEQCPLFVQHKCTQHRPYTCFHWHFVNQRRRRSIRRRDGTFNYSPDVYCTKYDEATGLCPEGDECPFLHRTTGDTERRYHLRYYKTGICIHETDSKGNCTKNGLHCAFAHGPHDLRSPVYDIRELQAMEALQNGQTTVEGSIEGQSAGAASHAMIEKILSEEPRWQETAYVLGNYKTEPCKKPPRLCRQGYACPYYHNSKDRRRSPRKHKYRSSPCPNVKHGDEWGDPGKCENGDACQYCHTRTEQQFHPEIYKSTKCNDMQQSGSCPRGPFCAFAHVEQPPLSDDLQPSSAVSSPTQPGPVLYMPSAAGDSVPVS
For B1, the binding signal was 0.472 enrichment R.
For B2, the binding signal was 0.818 enrichment R.
In the case of B3, the binding signal is reported as 1.09 enrichment R.
Binder B4 has a binding signal of 1.37 enrichment R.
B5 gave a binding signal of 0.714 enrichment R.
B6 gave a binding signal of 0.747 enrichment R.
In the case of B7, the binding signal is reported as 0.244 enrichment R.
B8 was tested, and the binding signal was 0.435 enrichment R.
B9 showed a binding signal of 0.67 enrichment R.
Work on B10 yielded a binding signal of 0.567 enrichment R.
B11 showed a binding signal of 0.375 enrichment R.
Work on B12 yielded a binding signal of 1.02 enrichment R.
For B13, the binding signal was 0.87 enrichment R.
With B14 the binding signal was 1.14 enrichment R.
B15 showed a binding signal of 0.823 enrichment R.
B16 showed a binding signal of 1.1 enrichment R.
Work on B17 yielded a binding signal of 0.52 enrichment R.
B18 was tested, and the binding signal was 0.413 enrichment R.
With B19 the binding signal was 0.618 enrichment R.
With B20 the binding signal was 0.292 enrichment R.
In the case of B21, the binding signal is reported as 0.815 enrichment R.
For B22, the binding signal was 0.615 enrichment R.
